# Laboratory results published in PubChem BioAssay (NCATS).
# Records with an inconclusive call do not appear. A call without a number means that no potency is given here. Calls of active or inactive are those of the source. Unless noted, calls come from the whole dose curve; as a rule, active = well fitted curve in the direction sought with a large enough effect; inconclusive = small, poorly fitted or top-dose-only effect, or another doubt; inactive = no such curve, though single readings can be large; an effect the other way counts as inactive or inconclusive.
# Tests used:
# [1] = biological target: Voltage-gated inwardly rectifying potassium channel KCNH2 (Homo sapiens) (UniProt Q12809); assay: qHTS Assay for Small Molecule Inhibitors of the Human hERG Channel Activity (AID 588834);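 note: lower thallium flux fluorescence means stronger hERG block; nearly all actives have a fitted effect of over 50% in size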; note: potency is the fitted concentration of half-maximal effect
# Chain of Voltage-gated inwardly rectifying potassium channel KCNH2 (Homo sapiens) (Q12809 whole entry, looked up): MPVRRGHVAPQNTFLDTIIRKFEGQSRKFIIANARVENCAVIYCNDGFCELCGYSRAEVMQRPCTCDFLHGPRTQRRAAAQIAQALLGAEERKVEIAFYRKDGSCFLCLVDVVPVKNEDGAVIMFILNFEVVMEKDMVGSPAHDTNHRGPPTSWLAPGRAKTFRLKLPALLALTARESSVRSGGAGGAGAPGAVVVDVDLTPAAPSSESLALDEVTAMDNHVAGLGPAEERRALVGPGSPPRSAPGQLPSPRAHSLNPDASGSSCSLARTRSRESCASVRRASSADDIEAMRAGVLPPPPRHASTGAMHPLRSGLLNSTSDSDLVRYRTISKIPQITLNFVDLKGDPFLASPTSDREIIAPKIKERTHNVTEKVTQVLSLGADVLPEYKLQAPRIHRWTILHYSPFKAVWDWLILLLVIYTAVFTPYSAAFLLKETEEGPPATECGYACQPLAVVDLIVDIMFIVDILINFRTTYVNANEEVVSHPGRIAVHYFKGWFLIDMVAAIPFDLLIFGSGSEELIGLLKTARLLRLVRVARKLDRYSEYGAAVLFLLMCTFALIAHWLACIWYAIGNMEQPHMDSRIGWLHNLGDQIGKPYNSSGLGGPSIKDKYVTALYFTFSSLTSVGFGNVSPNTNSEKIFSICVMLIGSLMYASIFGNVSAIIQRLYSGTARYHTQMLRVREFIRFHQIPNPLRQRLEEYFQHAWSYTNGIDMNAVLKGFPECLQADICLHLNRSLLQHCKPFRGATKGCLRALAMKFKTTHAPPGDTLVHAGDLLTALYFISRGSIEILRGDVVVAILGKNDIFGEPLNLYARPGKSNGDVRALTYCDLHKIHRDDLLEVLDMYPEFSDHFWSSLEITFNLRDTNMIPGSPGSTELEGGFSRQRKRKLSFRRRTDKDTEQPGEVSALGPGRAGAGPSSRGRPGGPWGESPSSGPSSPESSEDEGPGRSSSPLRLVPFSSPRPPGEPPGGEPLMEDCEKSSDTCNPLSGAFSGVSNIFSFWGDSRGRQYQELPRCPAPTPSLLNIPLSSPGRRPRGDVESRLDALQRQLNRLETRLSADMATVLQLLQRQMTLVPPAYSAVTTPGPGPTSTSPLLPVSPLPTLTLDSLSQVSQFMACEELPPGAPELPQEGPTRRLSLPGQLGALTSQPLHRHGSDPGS
# Method in brief: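 Cells were infected with hERG-BacMam virus for 4 hrs at room temperature, grown overnight, then seeded at 2000/well. After dye loading and roughly 10 min compound treatment, thallium influx was triggered and fluorescence recorded.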
# [2] = biological target: Glutaminase kidney isoform, mitochondrial (Homo sapiens) (UniProt O94925); assay: qHTS for Inhibitors of Glutaminase (GLS): LOPAC Validation (AID 624146); note: nearly all actives have a fitted effect of over 60% in size; note: potency is the fitted concentration of half-maximal effect
# Chain of Glutaminase kidney isoform, mitochondrial (Homo sapiens) (O94925 whole entry, looked up, canonical isoform): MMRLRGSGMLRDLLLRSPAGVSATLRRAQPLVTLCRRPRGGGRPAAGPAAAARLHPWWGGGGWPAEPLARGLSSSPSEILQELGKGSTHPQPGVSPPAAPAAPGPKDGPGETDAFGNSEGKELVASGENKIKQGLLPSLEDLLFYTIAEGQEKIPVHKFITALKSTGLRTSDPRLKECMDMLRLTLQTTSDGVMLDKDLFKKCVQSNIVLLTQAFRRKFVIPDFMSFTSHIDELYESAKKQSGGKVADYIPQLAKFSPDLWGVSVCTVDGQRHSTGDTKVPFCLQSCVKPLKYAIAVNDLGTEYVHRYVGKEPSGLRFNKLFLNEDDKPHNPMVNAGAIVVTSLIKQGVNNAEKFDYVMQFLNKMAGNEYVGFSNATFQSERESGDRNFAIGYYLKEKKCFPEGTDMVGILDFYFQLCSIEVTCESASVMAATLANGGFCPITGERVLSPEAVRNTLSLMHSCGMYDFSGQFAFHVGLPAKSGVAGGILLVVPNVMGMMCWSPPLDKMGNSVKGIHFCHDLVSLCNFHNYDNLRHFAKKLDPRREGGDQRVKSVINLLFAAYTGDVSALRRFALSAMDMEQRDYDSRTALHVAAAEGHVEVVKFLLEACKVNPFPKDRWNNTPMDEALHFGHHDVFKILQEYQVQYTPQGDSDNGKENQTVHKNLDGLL
# Method in brief: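 hKGA in 45 mM KH2PO4 pH 8.2, 0.02% Tween-20 with pin-transferred compounds; 1 mM L-glutamine (stock) plus glutamate oxidase/HRP/Amplex Red coupling added. Fluorescence read initially and after 30 min at RT.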
# [3] = qHTS of Trypanosoma Brucei Inhibitors: LOPAC Validation (AID 624147)
# Method in brief: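 Enzyme and substrate buffer are dispensed first and compound is pin-transferred. ADP at 130 uM final then starts the reaction, which runs 45 min at room temperature. Detection reagent is added for 10 min before luminescence is imaged.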
# [4] = biological target: Glucagon-like peptide 1 receptor (Homo sapiens) (UniProt P43220); assay: qHTS of GLP-1 Receptor Agonists: LOPAC Validation (AID 624148);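 note: luminescence from a luciferase reporter switched on by cAMP; higher luminescence signal means agonism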
# Chain of Glucagon-like peptide 1 receptor (Homo sapiens) (P43220 whole entry, looked up): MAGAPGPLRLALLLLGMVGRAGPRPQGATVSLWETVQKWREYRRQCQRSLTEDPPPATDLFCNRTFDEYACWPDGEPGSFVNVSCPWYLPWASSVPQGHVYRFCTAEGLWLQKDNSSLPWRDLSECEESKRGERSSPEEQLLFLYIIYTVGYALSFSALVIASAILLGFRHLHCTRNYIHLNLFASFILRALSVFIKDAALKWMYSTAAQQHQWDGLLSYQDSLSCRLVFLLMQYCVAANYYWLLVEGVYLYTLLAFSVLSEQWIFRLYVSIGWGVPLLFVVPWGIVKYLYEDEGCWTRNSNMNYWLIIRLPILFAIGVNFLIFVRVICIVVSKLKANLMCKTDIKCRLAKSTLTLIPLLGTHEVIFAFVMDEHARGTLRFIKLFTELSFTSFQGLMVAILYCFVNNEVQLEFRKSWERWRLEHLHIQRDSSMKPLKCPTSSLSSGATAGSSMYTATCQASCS
# Method in brief: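 Agonism scored as increased luciferase luminescence driven by cAMP in HEK293 clones carrying GLP-1R. Cells settled 12 hours, received compound for 4-6 hr at 37 deg C, 5% CO2, and were read after 12 min detection reagent at RT.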
# [5] = qHTS of Nrf2 Activators: LOPAC Validation (AID 624149)
# Method in brief: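 AREc32_Fluc cells, 1000/well, OPTI-MEM + 5% FBS, o/n 37 deg C 5% CO2; compound pin-transfer, 24 hr 37 deg C; Steady-Glo 30 min RT, luminescence read.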
# [6] = HTS Assay for Allosteric Antagonists of the Human D2 Dopamine Receptor: Hit Validation in HTRF (AID 624455); note: potency is the fitted concentration of half-maximal effect
# Method in brief: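 HTRF read-out; cells stably expressing D1 receptor; hits scored for inhibition of D1-mediated response. Primary screen: calcium flux, force-coupled inducible Hek293 Trex D2 line, antagonism vs EC80 dopamine.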
# [7] = biological target: Luciferin 4-monooxygenase (Photinus pyralis) (UniProt P08659); assay: Biochemical firefly luciferase enzyme assay for NPC (AID 624030); note: nearly all actives have a fitted effect of over 70% in size; note: potency is the fitted concentration of half-maximal effect
# Chain of Luciferin 4-monooxygenase (Photinus pyralis) (P08659 whole entry, looked up): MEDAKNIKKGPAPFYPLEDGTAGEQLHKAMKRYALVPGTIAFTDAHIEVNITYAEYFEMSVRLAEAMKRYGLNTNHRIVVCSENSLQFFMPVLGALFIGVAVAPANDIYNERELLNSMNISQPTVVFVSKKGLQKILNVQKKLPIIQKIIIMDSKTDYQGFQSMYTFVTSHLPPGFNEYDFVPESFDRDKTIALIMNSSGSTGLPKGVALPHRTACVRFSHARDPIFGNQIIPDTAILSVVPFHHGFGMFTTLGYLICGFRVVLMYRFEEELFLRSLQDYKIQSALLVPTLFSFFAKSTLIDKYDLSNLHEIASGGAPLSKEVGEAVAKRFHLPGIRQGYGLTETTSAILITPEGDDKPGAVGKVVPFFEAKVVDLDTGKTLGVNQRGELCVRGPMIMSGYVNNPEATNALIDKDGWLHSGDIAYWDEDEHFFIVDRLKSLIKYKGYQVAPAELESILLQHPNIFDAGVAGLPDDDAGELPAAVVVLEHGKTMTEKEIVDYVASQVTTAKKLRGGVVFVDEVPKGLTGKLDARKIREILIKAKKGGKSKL
# Method in brief: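 Direct inhibition of firefly luciferase enzyme (10 nM final, 50 mM Tris Acetate) assessed by luminescence within 5 minutes. Percent activity scaled between DMSO and PTC124 positive control, with concentration-effect curves classified by fit quality and response.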
# [8] = S16 Schwann cell viability assay (CellTiter-Glo assay) (AID 624031); note: nearly all actives have a fitted effect of over 70% in size; note: potency is the fitted concentration of half-maximal effect
# Method in brief: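 Luminescent ATP read-out (CellTiter-Glo) after 24 h compound exposure of native S16 rat Schwann cells at 37 °C. Signals were normalized between cell-free wells and DMSO-treated cells, set as 0% activity.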
# [9] = S16 Schwann cell PMP22 intronic element firefly luciferase assay (AID 624032); note: nearly all actives have a fitted effect of over 30% in size; note: potency is the fitted concentration of half-maximal effect
# Method in brief: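 Luciferase reporter of PMP22 intronic-element expression in stably transfected S16 rat Schwann cells, read by ONE-Glo luminescence after 24 h compound exposure at 37 C. Activity scaled between DMSO (0%) and positive-control PTC124; concentration-effect curves quality-classified.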
# [10] = S16 Schwann cell PMP22 intronic element beta-lactamase assay (AID 624044; calls by dose curve; note: nearly all actives have a fitted effect of over 15% in size; note: potency is the fitted concentration of half-maximal effect)
# Method in brief: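 Beta-lactamase reporter under a PMP22 intronic regulatory element in stable S16 rat Schwann cells; 24 h compound exposure. 460 nm blue signal normalized between DMSO (0%) and potassium clavulanate, with 535 nm FRET tracking viability; curves classed by r2 and response.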
# [11] = qHTS assay for small molecule agonists of the antioxidant response element (ARE) signaling pathway (AID 651741; active = well fitted activation curve with a large enough effect in the signal ratio; the % refers to the signal ratio; note: potency is the fitted concentration of half-maximal effect)
# Method in brief: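 Agonist activity is measured as ARE-driven beta-lactamase expression in a stable HepG2 reporter line, using 16 h compound treatment at 37 C and a FRET substrate fluorescence readout after 2 h.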
SMILES,Potency [1],Potency [2],Potency [3],outcome [4],Potency [5],Potency [6],Potency [7],Potency [8],Potency [9],Potency [10],Potency [11]
Clc1ccc(N2CC3CCC(C2)N3)nn1,inactive,inactive,inactive,inactive,inactive,inactive,,,,,
Ic1ccccc1CNC1C2CCN(CC2)C1C(c1ccccc1)c1ccccc1 (stereo unspecified),1 µM (active),inactive,inactive,inactive,inactive,inactive,,,,,
NC(=O)COc1c(F)cc(SCCNS(=O)(=O)c2ccccc2)cc1F,inactive,inactive,inactive,inactive,inactive,inactive,,,,,
CCCCCCC(C)(C)c1ccc([C@@H]2C[C@H](O)CC[C@H]2CCCO)c(O)c1,8.91 µM (active),inactive,inactive,inactive,inactive,inactive,,,,,
NC(Cc1cc(O)c(O)cc1O)C(=O)O (stereo unspecified),inactive,inactive,inactive,inactive,inactive,inactive,,,,,
CN1CCC(c2c[nH]c3ccc(O)cc23)CC1,2 µM (active),1.26 µM (active),inactive,inactive,inactive,inactive,,,,,
C[C@]12Cc3cn4c(nc3C=C1CCC1C2CC[C@@]2(C)[C@H]1CC[C@@]2(O)C#N)nc1ccccc14 (stereo partly specified),2 µM (active),inactive,inactive,inactive,inactive,inactive,,,,,
C[N+](C)(C)CCOC(=O)CBr,inactive,inactive,inactive,inactive,inactive,inactive,,,,,
O=[N+]([O-])c1cc(O)c(O)c([N+](=O)[O-])c1,inactive,12.6 µM (active),inactive,inactive,inactive,inactive,,,,,
CC(N)c1cccc(Cl)c1Cl (stereo unspecified),inactive,inactive,inactive,inactive,inactive,inactive,,,,,
OC1CCCCC1N1CCC(c2ccccc2)CC1 (stereo unspecified),inactive,inactive,inactive,inactive,inactive,inactive,,,,,
COC(=O)N1CCN(C(=O)Cc2ccc(Cl)c(Cl)c2)C(CN2CCCC2)C1 (stereo unspecified),11.2 µM (active),inactive,inactive,inactive,inactive,inactive,,,,,
CCN(CCCl)Cc1ccccc1Br,inactive,inactive,inactive,inactive,inactive,inactive,,,,,
Oc1ccc2c3c1O[C@H]1c4oc5ccccc5c4C[C@@]4(O)C(C2)N(CC2CC2)CCC314 (stereo partly specified),0.355 µM (active),8.91 µM (active),inactive,inactive,inactive,inactive,,,,,
Nc1ccc(CCN2CCN(c3cccc(C(F)(F)F)c3)CC2)cc1,2.24 µM (active),inactive,inactive,inactive,inactive,inactive,,,,,
CP(=O)(O)C1=CCNCC1,inactive,inactive,inactive,inactive,inactive,inactive,,,,,

SMILES,Potency [1],Potency [2],Potency [3],outcome [4],Potency [5],Potency [6],Potency [7],Potency [8],Potency [9],Potency [10],Potency [11]
C[N+]1(C)CCN(c2ccccc2)CC1,inactive,inactive,inactive,inactive,inactive,inactive,,,,,
COc1ccc(CNC(=O)/C=C/c2ccc3[nH]cc(CCN(C)C)c3c2)cc1,11.2 µM (active),inactive,inactive,inactive,inactive,inactive,,,,,
COc1ccc2c(c1)[C@@]13CCCC[C@H]1[C@@H](C2)NCC3,11.2 µM (active),inactive,inactive,inactive,inactive,inactive,,,,,
CC(N)Cc1c[nH]c2ccc(OCc3cccs3)cc12 (stereo unspecified),2.82 µM (active),inactive,inactive,inactive,inactive,inactive,,,,,
NCC(O)c1cc(O)c(O)cc1F (stereo unspecified),inactive,inactive,inactive,inactive,inactive,0.326 µM (active),,,,,
NCC(CP(=O)(O)O)c1ccc(Cl)cc1 (stereo unspecified),inactive,inactive,inactive,inactive,inactive,inactive,,,,,
CCNC(C)Cc1cccc(C(F)(F)F)c1 (stereo unspecified),,,,,,,inactive,inactive,inactive,inactive,
[Cl-].[Cl-].[Hg+2],,,,,,,12.8 µM (active),2.56 µM (active),0.809 µM (active),3.16 µM (active),29.8 µM (active)
Cc1sc2ccccc2c1CC1=NCCN1,,inactive,inactive,inactive,inactive,inactive,inactive,inactive,inactive,inactive,
CCCN1CCC[C@@H](c2cccc(O)c2)C1,,inactive,inactive,inactive,inactive,,,,,,
CCCN(CCC)[C@H]1CCc2c(F)ccc(O)c2C1,7.08 µM (active),,inactive,inactive,inactive,7.31 µM (active),,,,,
C[C@@H]1O[C@@H](O[C@H]2C[C@@H](O)[C@]3(CO)[C@@H]4C(CC[C@]3(O)C2)[C@@]2(O)CC[C@H]([C@@H]3COC(=O)C3)[C@@]2(C)C[C@H]4O)[C@H](O)[C@H](O)[C@H]1O (stereo partly specified),,inactive,inactive,inactive,inactive,,,,,,
c1ccc(C2(N3CCCC3)CCCCC2)cc1,,,,,,,inactive,inactive,,inactive,
Cc1c2ccncc2c(C)c2c1[nH]c1ccccc12,20 µM (active),,inactive,inactive,inactive,inactive,,,,,
CN(N=O)c1cc(O)ccc1O,inactive,1.78 µM (active),,inactive,inactive,inactive,,,,,
